Assay results as given in PubChem BioAssay AID624330 (Southern Research Specialized Biocontainment Screening …, 2012).
The campaign covered roughly 340,000 compounds. About 2,100 (0.62%) were called active.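 Rule for the calls: active = first-screen hits whose inhibition reached a set limit at any dose in the follow-up dose series; inconclusive = inhibition above the set first-screen limit but never retested; inactive = the rest.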 These entries were drawn from the full list. Measured potencies and affinities stand elsewhere.

Target: Rac GTPase-activating protein 1 (Homo sapiens) (UniProt Q9H0H5)
Assay: MgcRacGAP GTPase-activating activity inhibitors, confirmation, biochemical, ADP Hunter fluorescence, primary and confirmatory (AID 624330);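 note: fluorescence reports GDP produced by GAP-driven GTP hydrolysis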
Conditions: MgcRacGAP-stimulated Rac1 GTP hydrolysis, at 30 µM, stronger effect = higher value, GST-tagged Rac1 F28L mutant substrate

Rac GTPase-activating protein 1 (Homo sapiens), sequence (Q9H0H5 whole entry, looked up): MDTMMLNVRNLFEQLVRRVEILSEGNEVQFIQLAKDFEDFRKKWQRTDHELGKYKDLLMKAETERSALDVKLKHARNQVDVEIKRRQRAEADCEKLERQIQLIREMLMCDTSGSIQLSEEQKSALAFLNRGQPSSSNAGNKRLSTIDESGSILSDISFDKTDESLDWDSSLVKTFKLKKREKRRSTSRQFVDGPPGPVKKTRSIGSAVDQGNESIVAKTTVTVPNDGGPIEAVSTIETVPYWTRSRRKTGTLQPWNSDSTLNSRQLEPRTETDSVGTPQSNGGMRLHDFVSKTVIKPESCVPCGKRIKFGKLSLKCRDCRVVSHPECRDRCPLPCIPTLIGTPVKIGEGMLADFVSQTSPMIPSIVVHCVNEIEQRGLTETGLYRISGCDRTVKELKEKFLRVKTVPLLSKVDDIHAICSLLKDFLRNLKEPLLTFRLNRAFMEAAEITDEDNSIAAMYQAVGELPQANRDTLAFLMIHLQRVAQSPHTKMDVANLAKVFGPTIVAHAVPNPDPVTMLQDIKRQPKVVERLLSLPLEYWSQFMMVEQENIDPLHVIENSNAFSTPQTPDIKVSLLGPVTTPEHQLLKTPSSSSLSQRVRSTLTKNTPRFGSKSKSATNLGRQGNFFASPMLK

SMILES | inhibition
CCCCN(C(=O)c1ccc2c(c1)S(=O)(=O)N=C1CCCCCN12)c1c(N)n(CCCC)c(=O)[nH]c1=O | -0.05% (inactive)
CC1C(=O)Nc2ccc(S(=O)(=O)NCc3ccc(Cl)cc3)cc2NC1=O (configuration not stated) | 7.58% (inactive)
Cc1ccc(F)cc1NC(=O)CCOc1ccccc1 | -2.1% (inactive)
CCCc1cc(=O)n2nc(N3CCC(C(=O)NCc4ccco4)CC3)sc2n1 | 4.69% (inactive)
COc1cc2c(cc1NC(=O)c1ccncc1)oc1ccccc12 | 14.9% (inactive)
C=Cn1cc(CNC[C@H]2O[C@@H](n3ccc(N)nc3=O)[C@H](O)[C@@H]2O)c(C)n1 | 0.77% (inactive)
COc1ccc(CCNS(=O)(=O)c2ccc(-n3cnnn3)cc2)cc1OC | 4.09% (inactive)
O=C(Nc1nc2ccccc2[nH]1)Nc1ccccc1F | -2.47% (inactive)
CCCc1ccc2oc(C(=O)N3CCCC3)c(C)c2c1 | 3.8% (inactive)
O=C(NC1CCN(S(=O)(=O)c2ccc(F)cc2)CC1)c1cccc(F)c1 | 4.4% (inactive)
Cc1ccc(-n2nc3cc(C)c(N)cc3n2)cc1 | 8.27% (inactive)
Cc1cc2nc3ccc(N(C)C)cc3nc2cc1N | 18.1% (inactive)
CS(=O)(=O)N1CCN(c2ccccc2NC(=O)c2ccc(Cl)cc2)CC1 | 13.8% (inactive)
CC(=O)c1ccc(Nc2ccc([N+](=O)[O-])c3nonc23)cc1 | 4.9% (inactive)
O=[N+]([O-])c1c(Nc2ccc(O)cc2)cc(Cl)c2nonc12 | 16.8% (inactive)
O=[N+]([O-])c1ccc(Nc2ccccc2O)c2nonc12 | 19.7% (inactive)
O=[N+]([O-])c1c(Nc2ccccc2O)cc(Cl)c2nonc12 | 16.1% (inactive)
CN(C)c1cc(Nc2ccc(O)cc2)c([N+](=O)[O-])c2nonc12 | 13.9% (inactive)
O=[N+]([O-])c1ccc2nonc2c1Nc1ccccc1 | 5.91% (inactive)
Cn1c(/N=C/c2ccccc2[N+](=O)[O-])nc2ccccc21 | 2.88% (inactive)
CC(=O)N1CCC(N(CCN2CCOCC2)C(=S)Nc2cc(C)cc(C)c2)CC1 | 9.32% (inactive)

SMILES | inhibition
Cc1ccc2cc(CN(CC(C)C)S(=O)(=O)c3cccc4nonc34)c(=O)[nH]c2c1 | 9.22% (inactive)
CC(/C=C/C=C/c1ccccc1)=N/NC(=O)C(O)c1ccccc1 (configuration not stated) | 13.5% (inactive)
C=COCCCNc1ncnc2sc(-c3ccccc3)cc12 | 23.7% (inactive)
OCCOCCNc1ncnc2sc(-c3ccccc3)cc12 | 23% (inactive)
O=C(NCCCN1CCCC1)c1ccc2c(c1)N(Cc1ccc(F)cc1)C(=O)c1ccccc1S2=O (configuration not stated) | 6.31% (inactive)
CSc1n[nH]c(NCc2ccc(C)cc2)n1 | -0.45% (inactive)
CC(C)(C)c1nc(N)nc(=O)[nH]1 | 4.68% (inactive)
Nc1nc(N)c2[nH]c(-c3ccccc3)nc2n1 | 6.78% (inactive)
COc1cc(O)c2c(c1)COC2=O | 4.96% (inactive)
C=CCc1cc(OC)ccc1OCCON1C(=O)CCC1=O | 8.6% (inactive)
CN(C)c1cccc(C(=O)OCC(=O)NC(=O)NCc2ccccc2)c1 | -0.47% (inactive)
CCOC(=O)c1cnc(Nc2ccccc2)nc1C(F)(F)F | 1.7% (inactive)
Cc1c(N=Cc2ccc(-c3ccc(Cl)cc3)o2)c(=O)n(-c2ccccc2)n1C | 3.54% (inactive)
O=C(Cc1cccc(C(F)(F)F)c1)OCN1C(=O)c2ccccc2C1=O | 4.25% (inactive)
CCS(=O)(=O)c1ccc(O)c(NC(=O)CCCC(=O)O)c1 | 13.8% (inactive)
CCCCCC(=O)Nc1cc(S(=O)(=O)N2CCCCC2)ccc1N1CCCCC1 | 9.51% (inactive)
Cc1ccc(-c2nc(CS(=O)(=O)CC(=O)NCc3cccc(F)c3)c(C)o2)cc1 | 7.24% (inactive)
CC#C[C@@H](CC)c1ccc2ccn(C)c2c1 | 9.11% (inactive)
O=C1c2c(O)cccc2C(C2OC(CO)[C@@H](O)[C@H](O)[C@H]2O)c2cc(CO)cc(O)c21 (some centres not stated) | 11.8% (inactive)
O=C1c2cc(CO)cc(O)c2C(=O)c2c(O[C@@H]3OC(CO)[C@@H](O)[C@@H](O)[C@@H]3O)cccc21 (some centres not stated) | 7.99% (inactive)
Cc1ccc2c(C(=O)N3CCN(c4ccccc4)CC3)cc(-c3cccnc3)nc2c1C | 6.48% (inactive)

SMILES | inhibition
COC(=O)CC1SC(=O)NC1=Nc1ccc(C)cc1 (configuration not stated) | 8.37% (inactive)
COC(=O)CC1SC(=O)NC1=Nc1ccc(OC)cc1 (configuration not stated) | 6.86% (inactive)
Cc1cc(Nc2ccccc2Cl)n2nnnc2n1 | 2.54% (inactive)
COC(=O)CSc1nc(N)c2c3c(sc2n1)C(c1ccccc1)SC(c1ccccc1)C3 (configuration not stated) | 6.76% (inactive)
O=C1C(=O)c2ccc(-c3ccccc3)cc2-c2ccccc21 | 7.95% (inactive)
O=C1C(=C(O)c2ccccc2)C(=O)c2ccccc21 | 8.92% (inactive)
COc1ccc(N(CC(=O)Nc2ccccc2F)S(=O)(=O)c2ccc(OC)c(OC)c2)cc1 | -10.3% (inactive)
COc1ccc(C(=O)Nc2cccc3nc(C)ccc23)cc1OC | 12.2% (inactive)
CN(C)Cc1c(O)ccc2occ(C(=O)c3ccccc3)c12 | 6.64% (inactive)
Cc1ccc(C(=O)c2coc3ccc(O)c(Cl)c23)cc1 | 16% (inactive)
COc1ccc(NC(=O)COc2ccc3c(c2)OCO3)cc1 | 6.39% (inactive)
COc1cccc(CN2CC(C(=O)NC3CCCCCC3)CCC2=O)c1 (configuration not stated) | 2.79% (inactive)
CCN(CCNCC(O)COCc1ccc(Cl)cc1)c1cccc(C)c1 (configuration not stated) | 31.7% (inactive)
CC(C)c1ccccc1OCC(O)CN(CC(O)COc1cccc2ccccc12)C(C)C (configuration not stated) | 4.64% (inactive)
C=CCOc1ccc(C(=O)Nc2ncn[nH]2)cc1 | 4.62% (inactive)
COc1ccc(NC(=O)C2CCCO2)cc1OC (configuration not stated) | 10.4% (inactive)
COc1ccc([C@@H](OC)[C@@]2(Cc3ccc(O)cc3)N=C(N)N(C)C2=O)cc1 | 0.02% (inactive)
COc1ccc(NC(=O)c2ccccc2NC(=O)C2CCCO2)cc1 (configuration not stated) | 10.5% (inactive)
CC(=Nc1ccc(C)cc1)c1sc2ccccc2c1O | 2.37% (inactive)
CC(=Nc1ccccc1)c1sc2ccccc2c1O | 19.1% (inactive)
